High-throughput results: PubChem, National Center for Advancing Translational Sciences (NCATS)
Rows were chosen to be rich in hits. Some 2.3% of all compounds tested hit in one or more screens of this group.
Nrf2 ARE act = activates Nrf2 signaling | AREc32 ARE-luciferase reporter (MCF7-derived line), luminescence, 24 h | 0.31% of 410,000 active | Potency, µM (series often up to 46.1 µM), for inactives: top-dose activation, hits mostly activators; also: % of control where 0% means no effect; nearly all actives have a fitted effect of over 65% in size
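Cells of the AREc32 ARE-luciferase line are plated in OPTI-MEM containing 5% FBS and left overnight at 37 deg C. Compounds are pinned in, incubation continues 24 hr, and firefly luciferase signal is then measured.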
A549 tox-1 = counter-screen for Nrf2 inhibitors: cytotoxicity in A549 cells; A549 ARE-Fluc cells, CellTiter-Fluor viability, 18-24 h; Potency, µM (doses to about 46 µM), inactives show at the highest dose activity change, negative = cytotoxicity, actives largely listed as inhibitors; 0.16% of 390,000 active; also: % is scaled to controls: 0 for no effect and ±100 for the full control effect
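A549 ARE-Fluc cells in 5% FBS OPTI-MEM, 5000 cells/well, rested 2 h then exposed to compounds in concentration-response for 18-24 h at 37 °C. Viability by CellTiter-Fluor fluorescence (Ex 405/Em 525) after 30 min; luciferase luminescence (BugLite, 15 min, RT) read afterwards.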
Rango dissoc inh = inhibition of RanGTP-driven Rango-importin beta dissociation; 0.071% of 340,000 active; Potency, µM (series often up to 46.1 µM), for inactives: at the top dose activity change, negative = inhibition; Biochemical FRET Rango-importin beta, RanGTP-induced dissociation; AID 540253; calls by dose curve; also: % of control where 0% means no effect; nearly all actives have a fitted effect of over 45% in size
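Rango (0.1 uM)–importin beta (0.25 uM) complex; RanGTP-RCC1 trigger; 45 min RT; CFP/YFP FRET read.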
Nrf2 inh = inhibitors of Nrf2 signaling. 2.1% of 360,000 active. Potency, µM (titrated, usually from 46 µM), without a hit: at the highest dose activity change, negative = inhibition, most hits filed as inhibitors. A549 ARE-Fluc reporter, luciferase luminescence, 18-24 h; also: % is scaled to controls: 0 for no effect and ±100 for the full control effect; nearly all actives have a fitted effect of over 60% in size
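Two sequential reads on A549 ARE_Fluc cells exposed to compound for 18-24 h: a CellTiter-Fluor fluorescence read for viability, then a luciferase luminescence read for Nrf2/ARE activity.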
Rango-impB inh = inhibitors of Rango-importin beta complex formation | AID 540263 | Potency, µM (series often up to 92.2 µM), for inactives: at the top dose inhibition of complex formation | 0.031% of 340,000 active | Rango CFP/YFP FRET sensor + importin beta, 45 min; calls by dose curve;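 also: 0% = DMSO wells and 100% = buffer wells lacking importin beta; nearly all actives have a fitted effect of over 15% in size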
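Inhibition scored from the CFP 486 nm/YFP 530 nm FRET ratio 45 min after adding 0.125 microM importin beta to 50 nM Rango biosensor preincubated 5 min with compound (room temperature, PBS with DTT, Tween-20, BSA). No-importin wells as positive control.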
FLuc enzyme inh = firefly luciferase inhibition, Nrf2 hit validation | Potency, µM (series often up to 57.5 µM), for inactives: at the top dose activity change, negative = inhibition, usual class: inhibitors | 4% of 1,400 active | shares compounds with Nrf2 inh | AID 720522 | purified firefly luciferase, luminescence inhibition; also: % is scaled to controls: 0 for no effect and ±100 for the full control effect; nearly all actives have a fitted effect of over 65% in size
Target sequence (P08659 whole entry, looked up): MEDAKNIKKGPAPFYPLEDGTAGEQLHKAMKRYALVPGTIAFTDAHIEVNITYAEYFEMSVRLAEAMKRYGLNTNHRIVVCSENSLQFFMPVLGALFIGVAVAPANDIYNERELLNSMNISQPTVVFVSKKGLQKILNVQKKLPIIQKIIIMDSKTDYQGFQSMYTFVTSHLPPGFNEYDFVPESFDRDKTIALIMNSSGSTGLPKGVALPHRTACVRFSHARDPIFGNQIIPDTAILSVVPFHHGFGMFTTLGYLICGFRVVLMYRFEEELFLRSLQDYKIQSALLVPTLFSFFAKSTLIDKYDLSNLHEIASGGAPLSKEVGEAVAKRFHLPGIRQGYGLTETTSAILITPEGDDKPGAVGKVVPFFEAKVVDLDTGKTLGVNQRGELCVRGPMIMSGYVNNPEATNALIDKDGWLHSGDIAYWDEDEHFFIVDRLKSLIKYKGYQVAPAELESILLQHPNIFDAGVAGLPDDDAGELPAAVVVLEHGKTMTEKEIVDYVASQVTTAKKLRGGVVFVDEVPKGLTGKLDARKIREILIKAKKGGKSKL
A549 tox-2 = counter-screen for Nrf2 inhibitors: cytotoxicity in A549 ARE cells | shares compounds with Nrf2 inh | A549 ARE-Fluc cells, cytotoxicity counterscreen | Potency, µM (top dose mostly 46.1 µM), for the others: at the top dose activity change, negative = cytotoxicity, actives largely listed as inhibitors | 2% of 1,400 active | AID 720523;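 also: cells exposed to compounds for 18 to 24 hours; % is scaled to controls: 0 for no effect and ±100 for the full control effect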
ARE-Fluc inh = confirmation of Nrf2 inhibitors in A549 ARE reporter cells; shares compounds with Nrf2 inh; AID 720524; A549 ARE-firefly luciferase reporter, luminescence; Potency, µM (doses to about 46.1 µM), for the others: top-dose activity change, negative = inhibition, hits mostly inhibitors; 74% of 1,400 active; also: % is scaled to controls: 0 for no effect and ±100 for the full control effect; nearly all actives have a fitted effect of over 65% in size
* hit, by the source's call; ? = inconclusive; nt = no result given; ! = not active in a repeat; [ ] = another dose, or the depositor's remark. Unless noted, calls follow the shape of the dose curve; as a rule, active = well fitted curve in the direction sought with a large enough effect; inconclusive = small, poorly fitted or top-dose-only effect, or another doubt; inactive = no such curve, though single readings can be large; an effect the other way counts as inactive or inconclusive. Potency is read from the fitted curve at half-maximal effect.

SMILES	Nrf2 ARE act	A549 tox-1	Rango dissoc inh	Nrf2 inh	Rango-impB inh	FLuc enzyme inh	A549 tox-2	ARE-Fluc inh
CCCn1c(/C=C/c2cc[n+](C)cc2)nc2ccccc21	2%[9.22 µM]	?	?	12%	?	nt	nt	nt
COc1cccc(NC(=O)COC(=O)COc2cccc3c2OC(C)(C)C3)c1	0%	2%	13%	15%	-3%	nt	nt	nt
CC(C)CC(=O)N1CCN(S(=O)(=O)c2ccc(C3CCCCC3)cc2)CC1	-1%	-16%	-10%	8.2µM*	0%	2%	-5%	?
COc1ccc(CC(=O)Nc2cccc(SC)c2)cc1OC	0%	-25%	-12%	2.9µM*	1%	-1%	-3%	8.2µM*
O=S(=O)(NCc1cn2ccsc2n1)c1ccc(Oc2ccccc2)cc1	0%	?	-13%	7.3µM*	-1%	-1%	-6%	7.3µM*
Cc1ccc2c(c1)c(/C=C/c1cc[n+](C)cc1)c(C)n2C	-2%	?	?	3.7µM*	?	-8%	?	6.5µM*
Cc1cccc(NC(=O)c2c(NC(=O)c3ccco3)sc3c2CCC(C(C)(C)C)C3)c1 (centres undefined)	-1%	-1%	nt	6%	nt	nt	nt	nt
COc1ccc([N+](=O)[O-])cc1NS(=O)(=O)c1ccc(C)cc1	-1%	1%	-8%	-2%	2%	nt	nt	nt
Cc1ccc(C(=O)c2oc3ccccc3c2NC(=O)c2cc(-c3ccccc3O)n[nH]2)cc1	4%	-1%	?	?	?	nt	nt	nt
Cc1cc(-c2nc3cccnc3s2)ccc1NS(=O)(=O)c1ccc2c(c1)OCCO2	13%	6%	?	?	?	nt	nt	nt
Cc1ccc(C(=O)N2CCc3cc(CNS(=O)(=O)c4cccs4)ccc32)cc1	-1%	-25%	nt	nt	nt	nt	nt	nt
COc1cccc(CN(C)C(=O)c2cccc(S(=O)(=O)NCc3ccccc3)c2)c1OC	2%	-11%	4%	7.3µM*	1%	0%	-3%	-3%
CC(=O)N1CCOc2ccc(S(=O)(=O)N3CCC(C(=O)Nc4ccc(C)cc4)CC3)cc21	-1%	1%	-4%	?	-3%	nt	nt	nt
COc1cc(C2CC(=O)c3c([nH]c(C(=O)OCCOC(C)C)c3C)C2)cc(OC)c1OC (centres undefined)	-1%	?	14%	4.6µM*	0%	3%	-12%	9.2µM*
COc1ccccc1C(=O)Nc1nc(-c2ccc(S(=O)(=O)N3CCOCC3)cc2)cs1	-1%	-28%	-12%	5.2µM*	1%	-12%	-17%	1.3µM*
C[n+]1ccccc1/C=C/c1ccccc1Cl	22%	-11%	-6%	26%	-1%	nt	nt	nt
O=C(Nc1cccn(Cc2c(Cl)cccc2Cl)c1=O)c1ccccc1Cl	-1%	-26%	-12%	1.5µM*	-1%	-25%	1%	9.2µM*
O=C1CCC(c2ccc3ccccc3c2)O1 (centres undefined)	0%	-1%	-7%	?	2%	nt	nt	nt
COc1ccc(-c2nn(CC(=O)NCCc3ccccc3)c(=S)n2C)cc1	-1%	-21%	6%	?	1%	nt	nt	nt
Cc1ccc(C(=O)Oc2cc(N)n(S(=O)(=O)c3ccc(C)cc3)n2)cc1	-2%	-5%	-16%	1.2µM*	0%	-3%	-1%	4.6µM*
Cc1cccn2c(=O)c(C(=O)NCc3cccc(F)c3)cnc12	-1%	4%	nt	nt	nt	nt	nt	nt
COc1ccc(N(CC(=O)Nc2cccc(Cl)c2)S(=O)(=O)c2c(C)[nH]c(=O)[nH]c2=O)cc1	3%	-7%	nt	4%	nt	nt	nt	nt
CCOC(=O)c1c(NC(=O)Cn2c(C)nc3ccccc32)sc2c1CCC2	0%	-4%	-7%	5.8µM*	-1%	1%	-10%	?
O=C(O)CSc1cc(NS(=O)(=O)c2ccc(Br)cc2)c2ccccc2c1O	0%	-16%	19%	2.3µM*	6%	12µM*	-4%	-8%
COc1cccc(CNC(=O)c2cccc(S(=O)(=O)N3CCN(c4ccc(F)cc4)CC3)c2)c1	2%	0%	-7%	?	4%	1%	-1%	?
SMILES	Nrf2 ARE act	A549 tox-1	Rango dissoc inh	Nrf2 inh	Rango-impB inh	FLuc enzyme inh	A549 tox-2	ARE-Fluc inh
Cc1nc2ccc(NC(=O)c3cc(S(=O)(=O)N(C)c4ccccc4)ccc3Cl)cc2s1	3%	-9%	-1%	5.2µM*	-2%	0%	3%	?
CCC(=O)N1CCc2cc(Br)cc(S(=O)(=O)N3CCC(C(=O)NC(C)(C)C)CC3)c21	-1%	1%	-1%	-4%	1%	nt	nt	nt
CCOC(=O)c1sc(NC(=O)c2cc(-c3ccccc3)nc3ccccc23)c(C#N)c1C	0%	?	14%	4.6µM*	-1%	11µM*	?	6.5µM*
C[C@H]1C[C@@H]2[C@H]([C@@H](O)C[C@@]3(C)[C@H]2CC[C@]3(O)C(=O)CO)[C@@]2(C)C=CC(=O)C=C12	-1%	-3%	-13%	0.026µM*	1%	0%	-3%	0.033µM*
CCCc1nnc(NC(=O)CCC(=O)NC2CCCCCC2)s1	0%	0%	14%	3%	-5%	nt	nt	nt
COc1cccc(NC(=O)c2ccc3c(c2)CCN3S(C)(=O)=O)c1	4%	3%	-13%	20%	-1%	nt	nt	nt
O=C(CN(Cc1ccco1)C(=O)c1ccc(F)cc1)Nc1ccccc1Br	4%	5%	8%	2%	-2%	nt	nt	nt
CCCC(=O)NC(c1ccccc1OC)c1ccc2cccnc2c1O (centres undefined)	5%	?	-3%	7.3µM*	0%	1%	-14%	9.2µM*
Cc1nn(-c2ccc(NC(=O)c3ccncc3)cc2)c(C)c1Cl	0%	-7%	24%	3.7µM*	1%	-11%	-5%	7.3µM*
CC(C)Cn1c(N)c(C(=O)COC(=O)CC23CC4CC(CC(C4)C2)C3)c(=O)n(C)c1=O	0%	?	-7%	2.1µM*	0%	-28%	-12%	nt
C[C@]12C=CC(=O)C=C1CC[C@@H]1[C@@H]2[C@@H](O)C[C@@]2(C)[C@H]1CC[C@]2(O)C(=O)COC(=O)CCC(=O)NCCc1ccc(O)cc1	-1%	0%	4%	0.12µM*	4%	0%	8.2µM*	5.8µM*
C/C(=N\Nc1ccc(F)cc1F)c1ccccc1O	27%	-5%	2%	?	0%	nt	nt	nt
CC1CCCCN1C(=O)Cn1c(=O)oc2cc(S(=O)(=O)N3CCCC3)ccc21 (centres undefined)	-1%	0%	-6%	8%	-5%	nt	nt	nt
